# Reference: PubChem BioAssay (NCATS)
# Inconclusive results are not listed. Entries that show only a call come without a potency. Unmarked numbers belong to inactive results. Active and inactive are the calls of the source. Unless noted, calls follow the shape of the dose curve; as a rule, active = well fitted curve in the direction sought with a large enough effect; inconclusive = small, poorly fitted or top-dose-only effect, or another doubt; inactive = no such curve, though single readings can be large; an effect the other way counts as inactive or inconclusive. Where a SMILES comes first, the peptide text is derived from it. The star is where a group is joined. AFC = O=c1cc(C(F)(F)F)c2ccc(N*)cc2o1
# How the values were obtained:
# [1] = target: Calcium and integrin-binding protein 1 (Homo sapiens) (UniProt Q99828); assay: Primary qHTS for Identification of Calcium Integrin Binding Protein 1 (CIB1) Competitor (AID 1508620);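 also: GST tagged CIB1 binding a fluorescein labelled alphaIIb integrin peptide tracer; top concentration of the series differs between compounds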
# Outline: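 Fluorescence polarization competition: GST-tagged CIB1 (1 uM final) preincubated with compound 15 min at room temperature, then FITC-labelled alphaIIb peptide (100 nM final) added. After 15 min at room temperature, polarization read at Ex 480/Em 540.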
# [2] = qHTS to identify inhibitors of the type 1 interferon - major histocompatibility complex class I in skeletal muscle: primary screen against the NCATS Mechanism Interrogation Plate v5.0 (MIPE) Libary (AID 1347411); also: nearly all actives have a fitted effect of over 65% in size; also: potency is read from the fitted curve at half-maximal effect
# Outline: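 Immortalized human myoblasts (C25cl48) with HiBit knocked into endogenous HLA-B*08:01 were stimulated with 4 ng/ml IFN-beta and given compounds in 11-point 1:3 titration from 46 uM. After 24 h at 37 C, lytic HiBiT luminescence was read.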
# [3] = target: Cytochrome P450 2D6 (Homo sapiens) (UniProt P10635); assay: Cytochrome P450 family 2 subfamily D member 6 (CYP2D6) small molecule antagonists: luciferase biochemical (cell-free) qHTS assay (AID 1645840; active = well fitted curve in the direction sought with a large enough effect in the repeat runs; an effect the other way counts as inactive or inconclusive; also: nearly all actives have a fitted effect of over 55% in size; also: potency is read from the fitted curve at half-maximal effect; as to activity change, negative = inhibition: series mostly up to about 57 µM)
# Outline: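 P450-Glo luminescent screen: recombinant CYP2D6 enzyme–proluciferin substrate mix preincubated with compound 10 min at room temperature, then NADPH regeneration added for 1 h at room temperature. Detection reagent added for 20 min; luciferin light read as relative luminescence units.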
# [4] = target: Calcium and integrin-binding protein 1 (Homo sapiens) (UniProt Q99828); assay: Confirmatory qHTS for Identification of Calcium Integrin Binding Protein 1 (CIB1) Competitor (AID 1508617); also: nearly all actives have a fitted effect of over 65% in size; also: potency is read from the fitted curve at half-maximal effect
# Outline: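 Fluorescence polarization competition: CIB1-GST (1 uM final) in 5 mM HEPES pH 7.4, 125 mM NaCl, 5 mM CaCl2, 0.01% Tween20 preincubated 15 min RT with compound (up to 114 uM), then FITC-alphaIIb peptide (100 nM) added, 15 min RT.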
# Calcium and integrin-binding protein 1 (Homo sapiens), sequence (Q99828 whole entry, looked up): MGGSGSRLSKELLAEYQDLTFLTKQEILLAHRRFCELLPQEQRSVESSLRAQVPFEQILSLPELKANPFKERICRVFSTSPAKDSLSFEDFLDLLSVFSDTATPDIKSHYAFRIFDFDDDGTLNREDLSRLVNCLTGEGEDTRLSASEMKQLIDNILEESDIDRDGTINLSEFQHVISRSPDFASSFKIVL
# Cytochrome P450 2D6 (Homo sapiens), sequence (P10635 whole entry, looked up): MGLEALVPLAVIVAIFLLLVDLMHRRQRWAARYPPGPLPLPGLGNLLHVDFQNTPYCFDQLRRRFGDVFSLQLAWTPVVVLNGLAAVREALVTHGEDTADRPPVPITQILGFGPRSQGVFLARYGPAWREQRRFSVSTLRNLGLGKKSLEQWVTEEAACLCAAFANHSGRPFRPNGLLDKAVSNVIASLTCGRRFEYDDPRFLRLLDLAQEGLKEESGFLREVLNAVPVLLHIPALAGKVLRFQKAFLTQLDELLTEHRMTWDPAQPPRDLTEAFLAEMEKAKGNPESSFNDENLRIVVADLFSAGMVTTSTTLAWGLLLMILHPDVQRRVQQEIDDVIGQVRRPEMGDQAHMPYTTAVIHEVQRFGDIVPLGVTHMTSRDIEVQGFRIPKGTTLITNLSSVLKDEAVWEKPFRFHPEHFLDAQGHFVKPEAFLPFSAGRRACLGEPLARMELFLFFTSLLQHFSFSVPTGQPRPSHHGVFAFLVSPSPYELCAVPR
smiles,measurement,setting,value
COc1cc(CC(COC2OC(CO)C(O)C(O)C2O)c2cc(/C=C/CO)cc(OC)c2O)ccc1O (stereo not drawn),Potency,[1],inactive
Cc1cc(C)cc(NC(=O)Cc2ccc(OC(C)(C)C(=O)O)cc2)c1,Potency,[2],inactive
same,Potency,[1],inactive
same,Potency,[3],inactive
CO[C@@H]1COCC[C@@H]1N[C@@H]1CC[C@@](C(=O)N2CCc3ncc(C(F)(F)F)cc3C2)(C(C)C)C1,Potency,[2],inactive
same,Potency,[1],inactive
same,Potency,[3],16.9 µM (active)
COc1ccc2cc(OCC3(C(=O)O)CN(C(=O)c4ccc(F)cc4)C3)ccc2c1,Potency,[2],inactive
same,Potency,[1],inactive
same,Potency,[3],inactive
COc1cc2c(Nc3ccc(Cl)c(Cl)c3F)ncnc2cc1OCC1C[C@@H]2CN(C)C[C@@H]2C1 (stereo partly drawn),Potency,[2],20.8 µM (active)
same,Potency,[1],inactive
same,Potency,[3],16.9 µM (active)
CC(C)N(C[C@H]1O[C@@H](n2cnc3c(N)ncnc32)[C@H](O)[C@@H]1O)C1CC(CCc2nc3ccc(C(C)(C)C)cc3[nH]2)C1 (stereo partly drawn),Potency,[2],inactive
same,Potency,[1],inactive
same,Potency,[3],16.9 µM (active)
CC[C@@H](c1ccc(F)c(F)c1)n1c(C(=O)OC)c(-c2ccno2)[nH]c1=S,Potency,[4],inactive
same,Potency,[3],inactive
OC[C@H]1O[C@@H](Oc2ccc(O)c3cccc(O)c23)[C@H](O)[C@@H](O)[C@@H]1O,Potency,[4],11.2 µM (active)
C[C@H]1CN(C[C@H](Cc2ccccc2)C(=O)NCC(=O)O)CC[C@@]1(C)c1cccc(O)c1,Potency,[2],inactive
same,Potency,[1],inactive
same,Potency,[3],inactive
CNc1nc(Nc2cnn([C@H]3CCN(C4COC4)C[C@@H]3F)c2Cl)ncc1C(F)(F)F,Potency,[2],inactive
same,Potency,[1],inactive
same,Potency,[3],inactive
COC1=CC(=O)O[C@@H](CCc2ccccc2)[C@@H]1O,Potency,[1],inactive
CCC(=O)O[C@]1(C(=O)CCl)[C@@H](C)C[C@H]2[C@@H]3C[C@H](F)C4=CC(=O)C=C[C@]4(C)[C@@]3(F)[C@@H](O)C[C@@]21C,Potency,[1],inactive
Cc1cccc(-c2[nH]c(CNc3ccccc3F)nc2-c2ccc3ncnn3c2)n1,Potency,[1],inactive
CC(=O)N[C@@H](CC(C)C)C(=O)N[C@@H](CCC(=O)O)C(=O)N[C@@H](CCC(=O)O)C(=O)N[C@@H](CC(=O)O)C(=O)Nc1ccc2c(C(F)(F)F)cc(=O)oc2c1 (Ac-LEED-{AFC}),Potency,[1],inactive
CCC(C)/C=C(C)/C=C/C1=CC2=C(Cl)C(=O)C(C)(OC(C)=O)C(=O)C2=CN1C1CCCCN(C(CCC(N)=O)C(=O)O)C1=O (stereo not drawn),Potency,[1],inactive
CC1=C2C=C(CO)C(CO)CCC2(C)CCC1=O (stereo not drawn),Potency,[1],inactive
COC1CC(=O)CCC(C)OC(=O)CC1O (stereo not drawn),Potency,[1],inactive
C[C@@H]1O[C@@H](O[C@@H]2[C@@H](O)[C@@H](O)[C@H](O[C@@H]3[C@@H](O)[C@@H](O[C@]4(CO)O[C@H](CO)[C@@H](O)[C@@H]4OC(=O)/C=C/c4ccc(O)cc4)O[C@H](CO)[C@H]3OC(=O)/C=C/c3ccc(O)cc3)O[C@H]2C)[C@H](O)[C@H](O)[C@H]1O,Potency,[1],inactive
COC(=O)C1=C[C@@H](O)[C@@H](O)[C@H](O[C@@H]2O[C@H](COC(=O)/C=C/c3ccccc3)[C@@H](O)[C@H](O)[C@H]2O)C1,Potency,[1],inactive
COc1ccccc1CC(C(=O)O)N(C)C(=O)c1ccccc1 (stereo not drawn),Potency,[1],inactive
C=C1CCC2C(C)(C)C(O)CCC2(C)C1CCC(C)CCOC(=O)CCC(=O)O (stereo not drawn),Potency,[1],inactive
C[C@@H]1CC[C@]2(C)C(C[C@@H](O)[C@H](O)[C@]23CO3)[C@@]1(C)CCc1ccoc1 (stereo partly drawn),Potency,[1],inactive
CC(=C/C(=O)O)/C=C/[C@]1(O)[C@@]2(C)CO[C@]1(C)C[C@H](O[C@@H]1O[C@H](CO)[C@@H](O)[C@H](O)[C@H]1O)C2,Potency,[1],inactive
C=CC(C)(O)CC/C=C(\C)C(=O)OCC1OC(OC2CCC3(C)C(CCC4(C)C3CC=C3C5CC(C)(C)C(O)CC5(C(=O)O)CCC34C)C2(C)C)C(O)C(OC2OC(CO)C(O)C(OC3OC(CO)C(O)C(OC4OC(COC5OC(CO)C(O)C(O)C5O)C(O)C(O)C4O)C3O)C2O)C1O (stereo not drawn),"activity change, negative = inhibition",[1],0.919% [at 12.4 µM]
COc1cc(C(C)=O)ccc1O[C@@H]1O[C@H](CO[C@@H]2O[C@@H](C)[C@H](O)[C@@H](O)[C@H]2O)[C@@H](O)[C@H](O)[C@H]1O,Potency,[1],inactive
C/C1=C\C[C@H](O[C@@H]2O[C@H](CO)[C@@H](O)[C@H](O)[C@H]2O)/C(C)=C/[C@H]2OC(=O)[C@H](C)[C@@H]2CC1,Potency,[1],inactive
CCCC(N[C@@H](C)C(=O)N1[C@H](C(=O)O)C[C@@H]2CCCC[C@@H]21)C(=O)OCC (stereo partly drawn),Potency,[1],inactive
CC1=CC(=O)C2C(C)(C)CCCC2(C)C12CCC1(COC(=O)C1)O2 (stereo not drawn),Potency,[1],inactive
